# Screens from PubChem BioAssay.
# Rows were chosen to be rich in hits. Some 3.5% of all compounds tested hit in one or more screens of this group.
# MITF inh: inhibitors of human MITF; O75030; AID 1259374; AlphaScreen MITF homodimerization, bead proximity signal; 0.91% of 650,000 active; inhibition, % at 2.6 µM; in the data active means inhibition above about 50%;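 further: 0% = vehicle wells with protein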
# FBW7 act: activators of human E3 ligase FBW7 | AlphaScreen FBW7–phospho-cyclin E peptide binding, activator screen | Q969H0 | 0.13% of 650,000 active | AID 1259310 | normalized activity (activation), % at 26.1 µM; in the data active means normalized activity above about 1.9%;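 further: purified mutant Fbw7 with reduced substrate affinity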
# Target sequence (Q969H0 whole entry, looked up): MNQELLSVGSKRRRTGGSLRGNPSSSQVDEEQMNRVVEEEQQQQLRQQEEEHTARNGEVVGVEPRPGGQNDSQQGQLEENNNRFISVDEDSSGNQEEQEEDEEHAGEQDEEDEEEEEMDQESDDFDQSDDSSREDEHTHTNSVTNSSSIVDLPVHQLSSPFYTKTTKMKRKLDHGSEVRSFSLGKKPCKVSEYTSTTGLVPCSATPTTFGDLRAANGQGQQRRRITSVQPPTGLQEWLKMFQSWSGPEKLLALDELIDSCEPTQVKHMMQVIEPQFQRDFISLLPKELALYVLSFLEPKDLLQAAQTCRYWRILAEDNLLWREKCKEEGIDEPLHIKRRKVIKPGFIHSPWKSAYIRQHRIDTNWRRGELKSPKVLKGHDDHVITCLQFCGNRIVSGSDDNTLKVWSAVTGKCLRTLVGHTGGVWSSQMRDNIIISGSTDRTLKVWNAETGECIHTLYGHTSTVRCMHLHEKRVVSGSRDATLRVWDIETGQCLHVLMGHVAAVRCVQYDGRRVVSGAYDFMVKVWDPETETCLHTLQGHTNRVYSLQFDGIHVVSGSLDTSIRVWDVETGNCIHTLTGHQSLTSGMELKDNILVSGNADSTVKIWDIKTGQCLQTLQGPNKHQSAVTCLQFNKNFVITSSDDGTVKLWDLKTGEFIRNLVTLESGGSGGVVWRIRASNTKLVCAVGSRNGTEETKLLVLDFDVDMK
# TEAD-YAP block: TEAD-YAP interaction inhibition. HEK-TIYL cells, TEAD-Gal4/YAP UAS-luciferase luminescence. inhibition, % at 9.12 µM. 1.4% of 640,000 active; in the data active means inhibition above about 32%;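 further: 0% = median of test compound wells and 100% = reference inhibitor wells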
# GPR151 activ: human GPR151 activation; Q8TDV0; PathHunter beta-arrestin GPR151 cells, luminescence; activation, % at 11.2 µM; 1% of 650,000 active; in the data active means activation above about 4.9%;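 further: 0% = median of compound wells and 100% = cells with positive control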
# MITF confirm: human MITF inhibition, confirmation; shares compounds with MITF inh; AlphaScreen MITF homodimerization, biotin/His-MITF beads; inhibition, % at 2.6 µM; 16% of 4,700 active; AID 1259372;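 active means inhibition above a cutoff derived from the DMSO control wells, cut at about 28% in these data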;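 further: 0% = MITF dimer wells with DMSO only; inhibitors lower the bead chemiluminescence by keeping MITF from dimerizing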
# AlphaScreen intf2: counter-screen: compounds optically interfering with AlphaScreen; LysRS AlphaScreen counterscreen, signal interference, triplicate; shares compounds with MITF inh; inhibition, % at 2.6 µM; AID 1259376; 7.6% of 4,700 active;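 active means inhibition above a cutoff derived from the DMSO control wells, cut at about 30% in these data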
# An asterisk follows results filed as active; . = no result shown.
SMILES,MITF inh,FBW7 act,TEAD-YAP block,GPR151 activ,MITF confirm,AlphaScreen intf2
C=COCCCNc1ncnc2sc(-c3ccccc3)cc12,61*,0,6,-1,7,8
Cc1ccc(NC(=O)CC2S/C(=N\N=C3\CSC(=O)N3)NC2=O)cc1 (stereo not drawn),82*,0,-8,1,68*,100*
COc1cccc(/C=N/NC(=O)C(=O)Nc2ccccc2C)c1,4,0,-6,-1,.,.
COc1cc(NC(=O)c2sc3ncn(CC(=O)Nc4cccc(C(F)(F)F)c4)c(=O)c3c2C)cc(OC)c1OC,-10,0,-1,-1,.,.
CC1=C(C(=O)O)N2C(=O)[C@@H](NC(=O)[C@H](N)C3=CCC=CC3)C2SC1 (stereo partly drawn),11,0,14,-1,.,.
CCOc1ccc(CN2CCN(C(=O)c3ccccc3OC)CC2)cc1,57*,0,31,1,4,16
CN1CCN(C(CNC(=O)c2ccc(-c3ccccc3)cc2)c2ccsc2)CC1 (stereo not drawn),55*,0,-8,0,1,-4
CC(=O)Nc1ccccc1OS(=O)(=O)c1cc(Br)ccc1C,10,0,7,-2,.,.
CCCCn1nnnc1SCC(=O)Nc1cccc(C(C)=O)c1,68*,0,-4,0,3,5
c1ccc(COc2ccc(OCCn3ccnc3)cc2)cc1,81*,0,-45,1,7,2
COC(=O)c1ccc(Oc2c(C(F)(F)F)oc3cc(O)ccc3c2=O)cc1,4,0,-2,0,.,.
Fc1ccc(CN2CCN(Cc3ccco3)CC2)cc1,70*,0,4,-1,-10,-2
COCCn1c(=S)[nH]c2cc(C(=O)Nc3ccccn3)ccc2c1=O,77*,0,-15,-1,-23,-2
NC(=O)CSc1nnc2c3ccccc3n(CCc3ccccc3)c2n1,53*,0,-4,0,7,-6
CCOc1ccc(CN2CCN(C3CCC(C)CC3)CC2)cc1 (stereo not drawn),71*,0,3,0,3,9
CC(C)n1cnc2c(NCc3ccccc3)nc(-c3ccc(C(N)=O)cc3)nc21,-6,0,9,1,.,.
COc1ccc(-c2cc3nc4c(c(NCCN)n3n2)CCC4)cc1OC,11,0,-23,0,.,.
COc1cc(CN2CCN(S(=O)(=O)c3ccccc3)CC2)ccc1OCc1ccccc1,36,0,6,1,.,.
Cc1cc(=O)nc2c3ccccc3n(C(C)C(=O)NCc3cccs3)n12 (stereo not drawn),11,0,2,0,.,.
COc1ccc(CN2CCN(Cc3ccco3)CC2)c(OC)c1,73*,0,4,2,14,15
O=C(c1ccccc1)c1cccn1CC(=O)N1CCCC1,7,0,0,1,.,.
Cc1nnc2c(N3CCC(C)CC3)nc3ccccc3n12,9,0,6,1,.,.
CCN1CCCC1CNC(=O)C(=O)Nc1ccc(Cl)cc1 (stereo not drawn),5,0,-3,0,.,.
Cc1ccc(C)c(NCC(O)CN2c3ccccc3Sc3ccccc32)c1 (stereo not drawn),73*,0,6,0,1,3
Nc1nc(Cl)cc(NCCN2CCOCC2)n1,10,0,9,2,.,.
SMILES,MITF inh,FBW7 act,TEAD-YAP block,GPR151 activ,MITF confirm,AlphaScreen intf2
O=C(Cn1nc2ccccc2n1)N/N=C/c1ccccc1F,54*,0,2,0,16,-7
O=C1C2CCCN2C(=O)N1c1ccc(Br)cc1 (stereo not drawn),51*,0,-8,0,10,16
COc1cc(CN2CCN(Cc3cc(OC)c(OC)c(OC)c3)CC2)c([N+](=O)[O-])cc1OC,58*,0,-4,0,15,18
CCN1CCCC1CNCc1csc(-c2ccc(Cl)cc2)n1 (stereo not drawn),57*,0,-10,0,-2,5
Fc1ccccc1N1CCN(Cc2ccccn2)CC1,56*,0,-11,-1,-1,10
CCc1ccccc1OC[C@@H](O)CNC1CCCc2ccccc21 (stereo partly drawn),13,0,.,1,.,.
O=C(CNCc1cccnc1)Nc1ccc2c(c1)OCO2,59*,0,0,0,2,8
CCc1ccc(CN2CCN(S(=O)(=O)Cc3ccccc3)CC2)cc1,60*,0,15,-2,6,13
O=[N+]([O-])c1ccc(-c2nc(-c3ccccc3Cl)no2)cc1,-7,0,0,1,.,.
COCCNCCOCCOc1cc(C)cc(C(C)C)c1,53*,0,1,-1,5,6
Cc1ccc(N2C(=O)CC(Sc3nc(C)cc(C(F)(F)F)c3C#N)C2=O)cc1 (stereo not drawn),18,0,-10,-3,.,.
Cc1cc(OCCCN2CCN(C)CC2)ccc1C(C)C,56*,0,2,2,-3,4
Cc1cc(C)c2c(c1)C(O)(c1sc(N)nc1-c1ccccc1)C(=O)N2 (stereo not drawn),15,0,5,1,.,.
Cc1c(Cc2ccc(Cl)cc2)c(NCCCN(C)C)n2c(nc3ccccc32)c1C#N,7,0,-11,-1,.,.
O=C(Nc1ccc(NC(=O)c2cccs2)cc1)c1ccco1,76*,0,-47,-3,-3,-4
CC(C)(C)OC(=O)N1CCC[C@H](Nc2ccnc(Cl)n2)C1,3,0,-41,1,.,.
COc1ccccc1COCC(O)CNCc1ccncc1 (stereo not drawn),70*,0,3,0,8,15
COc1ccc(Br)cc1CN1CCCC(C(=O)N2CCCC2)C1 (stereo not drawn),79*,0,0,1,-3,15
CC1CC(C)CN(C(=O)CCC(=O)N2CC(C)Oc3ccccc32)C1 (stereo not drawn),-6,0,-1,1,.,.
CN(Cc1ccc(OC(F)F)cc1)C(=O)c1ccc(=O)[nH]c1,-5,0,3,0,.,.
O=C(O)c1cc([N+](=O)[O-])ccc1C(=O)Nc1ccc(Br)cc1,-2,0,-5,0,.,.
c1cc2c(cc1CN1CCCCC1)OCO2,1,0,0,1,.,.
CCOC(=O)N1CCN(S(=O)(=O)c2ccc(C(=O)Nc3ccc(C(C)=O)cc3)cc2)CC1,-4,0,-11,1,.,.
O=C(c1ccccc1F)N1CCN(c2ccc(-c3ccccn3)nn2)CC1,119*,-1,-23,0,110*,101*
O=C1/C(=C/c2ccc(Br)cc2)C=C(c2ccccc2)N1c1ccc2ncccc2c1,1,0,-15,0,.,.
SMILES,MITF inh,FBW7 act,TEAD-YAP block,GPR151 activ,MITF confirm,AlphaScreen intf2
COc1cc(CN2CCN(S(=O)(=O)c3ccc(C)cc3)CC2)cc(OC)c1OC,52*,1,7,-1,-1,12
O=C(CNCCCN1CCOCC1)Nc1ccccc1N1CCCCCC1,71*,0,1,1,5,16
O=c1[nH]c(CNCCN2CCOCC2)nc2sc3c(c12)CCC3,105*,-1,2,-1,19,100*
CCCS(=O)(=O)N1CCN(Cc2ccc3c(c2)OCO3)CC1,53*,0,-6,-1,10,18
CCCc1nnc(SCC(=O)Nc2cc(C)on2)n1CC,74*,0,-3,1,4,12
CN(CCN1CCOCC1)C1CCN(C(=O)CNC(=O)/C=C/c2cccs2)CC1,62*,0,7,-1,1,13
Cc1ccc(N2C(=O)CC(Sc3nc(C)cc(C)n3)C2=O)cc1 (stereo not drawn),-6,0,19,1,.,.
O=C(CN1CCCN(CC(=O)NCc2ccccc2)CC1)NCc1ccccc1,93*,0,-9,0,4,-2
Cc1ccc2cc(CN(C(=O)Nc3ccccc3)C3CCCC3)c3nnnn3c2c1,65*,0,11,0,3,11
